Records with an inconclusive call do not appear. A call without a number means that no potency is given here. The source made the active and inactive calls. Calls follow the shape of the dose curve; as a rule, active = well fitted inhibition curve with a large enough effect; inconclusive = small, poorly fitted or top-dose-only effect; inactive = flat fitted curve, though single readings scatter.

The assay addresses Luciferin 4-monooxygenase (Photinus pyralis) (UniProt P08659). Put plainly: qHTS screen for small molecules that inhibit ELG1-dependent DNA repair: SAR in Biochemical Luciferin Assay. As to conditions: purified firefly luciferase, luciferin luminescence counter-screen; series mostly up to 57.5 µM. From the text:
Cancer cells divide rapidly compared to normal cells in the body. During cell division, cancer cells need to duplicate their genome by DNA replication. The failure of genome duplication leads to cancer cells' death. Therefore, inhibitors of DNA replication could specifically kill cancer cells. Based on this concept, many chemotherapeutic agents were developed and have been used to treat cancer patients. However, there are a limited number of agents available in the clinical setting, and some of those that do exist have low efficacy and severe side effects. Therefore, if we can find the compounds that effectively block DNA replication either by directly damaging DNA or by inhibiting other cellular mechanisms, the options for cancer treatment will be broadened. With this in mind, we developed a quantitative high-throughput ELG1-luciferase reporter gene assay. Small molecules that specifically block ELG1 function in response to DNA damage can be identified by monitoring the suppression of luciferase activity. Since ELG1 defines a pathway for repairing DNA damage, agents blocking ELG1 function can be used to sensitize cancer cells to chemotherapeutic agents whose mechanism of action involves the induction of DNA damage. This counter assay is a luciferase assay, that following treatment with putative ELG1 antagonists, aims to eliminate luciferase enhancers/inhibitors. NIH Molecular Libraries Probe Production Network [MLPCN] NIH Chemical Genomics Center [NCGC] MLPCN Grant: R03 MH092164 Assay Provider: Kyungjae Myung, NHGRI, NIH
3 uL of substrate reagent will be pipetted into each well in 1536-well white, solid-bottom plates using a FRD dispenser, followed by addition of 23 nL of DMSO or compounds by pintool. After compound addition, 1 µL of luciferase will be added into the wells. The plates will be read in a ViewLux CCD-based plate reader.
As to `O=C(COc1ccccc1F)Nc1ccc(-c2nc3ccccc3s2)cc1`, the Potency result was “inactive”.

With `Cc1nc(Nc2nc3ccccc3o2)nc2c1CCCC2`, the Potency is 651 nM (active).

As for `COc1cc2c(cc1OC)C1C(=O)c3c(O)cc4c(c3OC1CO2)C=CC(C)(C)O4` (stereo not given), the Potency entry was “inactive”.

In the case of `CC(/C=C/C(=O)NO)=C\[C@@H](C)C(=O)c1ccc(N(C)C)cc1`, the Potency result is “inactive”.

Regarding `OCC1OC(n2cnc3c(=S)nc[nH]c32)C(O)C1O` (stereo not given), the Potency result was “inactive”.

Regarding `N#Cc1ccc(-c2ccc(-c3nc4ccccc4c(=O)[nH]3)o2)cc1`, the Potency entry was “inactive”.

On to `CN(Cc1ccco1)c1ncnc2ccc(-c3cccc(Cl)c3)cc12`, for which the Potency entry was “inactive”.

On to `COc1ccc(OC)c(-c2nnc3n2N=C(c2ccc(OC)c(OC)c2)CS3)c1`, for which the Potency entry was “inactive”.

Turning to `O=c1[nH]c(-c2ccc(-c3cccc(Cl)c3)o2)nc2ccccc12`, the Potency was 461 nM (active).

Turning to `c1cncc(CNc2ncnc3ccc(-c4ccoc4)cc23)c1`, the Potency entry was “inactive”.

As to `COc1ccc(C2=Nn3c(nnc3-c3ccccc3OC)SC2)cc1OC`, the Potency result is “inactive”.

As to `Cc1csc(CNc2ncnc3ccc(-c4ccoc4)cc23)c1`, the Potency entry was “inactive”.

Consider `CN(C)c1cccc(-c2ccnc(N3CCC(C(N)=O)CC3)n2)c1`, for which the Potency is 16400 nM (active).

As to `O=C(Nc1ccccn1)c1sc2ccccc2c1Cl`, the Potency is 164 nM (active).

As for `CS[C@@H]1SC[C@H]2C(=O)N(C)C(C(C)C)C(=O)OC[C@@H](NC(=O)c3cnc4ccccc4n3)C(=O)N[C@@H](C)C(=O)N(C)[C@H]1C(=O)N(C)C(C(C)C)C(=O)OC[C@@H](NC(=O)c1cnc3ccccc3n1)C(=O)N[C@@H](C)C(=O)N2C` (stereo not given in full), the Potency entry is “inactive”.

Values taken from PubChem BioAssay AID686933 (National Center for Advancing Translational Sciences (NCATS), 2013).
